Our source for the cell viability values is the supplement of paper PMC8866396.

One assay deals with IL-6-GFP PC-9GR. The assay is described as follows: cell viability (CCK-8 OD) relative to DMSO control (fraction of control); higher = more viable cells. To be noted: compound concentration: 10 uM; treatment time: 48 h. An outline of the steps:
(§1)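 PC-9 and PC-9GR lung cancer cells carrying a lentiviral construct that overexpresses IL-6-GFP were seeded in 96-well plates at 3000 cells/well. Every compound in a purchased 510-compound library was applied at a final 10 μM for 48 h, and a parallel set of plates was kept for GFP imaging. Cell viability was read by CCK-8 absorbance, taking each well's optical density as a ratio to the vehicle control well. Two independent replicates were run.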

In a further assay the test system is IL-6-GFP PC-9. The assay is described as above. To be noted: compound concentration: 10 uM; treatment time: 48 h. Put shortly: as §1

± gives the standard deviation of the averaged measurements.

For the compound `CO/N=C(\C(=O)NC1C(=O)N2C(C(=O)OCOC(=O)C(C)(C)C)=C(C)CSC12)c1csc(N)n1.Cl` (configuration not stated) [Cefetamet pivoxil hydrochloride], the values for the cell viability in the assay with IL-6-GFP PC-9GR and with IL-6-GFP PC-9 were 1.25 ± 0.28 and 1.14 ± 0.056, respectively.

For `CC1CCC2(C(=O)OC3OC(COC4OC(CO)C(OC5OC(C)C(O)C(O)C5O)C(O)C4O)C(O)C(O)C3O)CCC3(C)C(=CCC4C5(C)CC(O)C(O)C(C)(CO)C5CCC43C)C2C1C` (configuration not stated) [Asiaticoside], the cell viability in the assay with IL-6-GFP PC-9GR was 1.06 ± 0.2; in the assay on IL-6-GFP PC-9 it was 1.17 ± 0.021.

On to `CC1(C)C2CCC1(C)C(O)C2` (configuration not stated) [Borneol], for which the cell viability turned out to be 1.27 ± 0.36 with IL-6-GFP PC-9GR and 0.778 ± 0.016 with IL-6-GFP PC-9.

As for `CC1=NN(c2ccc(C)c(C)c2)C(=O)/C1=N\Nc1cccc(-c2cccc(C(=O)O)c2)c1O.NCCO.NCCO` [Eltrombopag Olamine], the cell viability came to 1.23 ± 0.034 in the assay with IL-6-GFP PC-9GR and 0.966 ± 0.02 in the assay with IL-6-GFP PC-9.

Regarding `Nc1ccn(C2OC(CO)C(O)C2(F)F)c(=O)n1` (configuration not stated) [Gemcitabine], the values for the cell viability with IL-6-GFP PC-9GR and in the assay with IL-6-GFP PC-9 were 0.5847 ± 0.0053 and 0.5589 ± 0.0046, respectively.

`CC(=O)OC1(C(C)=O)CCC2C3C=C(Cl)C4=CC(=O)C5CC5C4(C)C3CCC21C` (configuration not stated) [Cyproterone Acetate]: the cell viability was determined as 1.13 ± 0.092 in the assay on IL-6-GFP PC-9GR and 1.2 ± 0.092 in the assay on IL-6-GFP PC-9.

For `O=C(CCCCCCC(=O)Nc1ccccc1)NO` [Vorinostat (SAHA, MK0683)], the cell viability with IL-6-GFP PC-9GR stood at 0.449 ± 0.048; in the assay with IL-6-GFP PC-9, 0.418 ± 0.095.

On to `O=C(c1cc(Cc2n[nH]c(=O)c3ccccc23)ccc1F)N1CCN(C(=O)C2CC2)CC1`, for which the cell viability in the assay with IL-6-GFP PC-9GR was 1.09 ± 0.081; in the assay with IL-6-GFP PC-9, 1.16 ± 0.37.

As to `Cc1c(Cl)cccc1Nc1ncccc1C(=O)O` [Clonixin], the cell viability was 0.814 ± 0.24 with IL-6-GFP PC-9GR and 1.08 ± 0.027 with IL-6-GFP PC-9.

Regarding `CC(C)=CCC/C(C)=C/CC/C(C)=C/CCC(=O)OC/C=C(\C)CCC=C(C)C` [Gefarnate], the results for the cell viability in the assay with IL-6-GFP PC-9GR and with IL-6-GFP PC-9 were 0.851 ± 0.023 and 1.06 ± 0.17, respectively.

With `O=c1[nH]cc(F)c(=O)[nH]1` [Fluorouracil (5-Fluoracil, 5-FU)], the cell viability in the assay with IL-6-GFP PC-9GR was found to be 0.731 ± 0.011; in the assay on IL-6-GFP PC-9, 0.537 ± 0.12.

On to `CC(=O)c1c(C)c2cnc(Nc3ccc(N4CCNCC4)cn3)nc2n(C2CCCC2)c1=O.O=S(=O)(O)CCO`, for which the cell viability came to 0.918 ± 0.1 in the assay on IL-6-GFP PC-9GR and 0.811 ± 0.26 in the assay with IL-6-GFP PC-9.

Take `CN1CCC(=C2c3ccccc3CCn3c(C=O)cnc32)CC1` [Alcaftadine]: the values for the cell viability with IL-6-GFP PC-9GR and in the assay on IL-6-GFP PC-9 were 0.751 ± 0.18 and 1.07 ± 0.21, respectively.

Turning to `CC(=O)OC12COC1CC(O)C1(C)C(=O)C(O)C3=C(C)C(OC(=O)C(O)C(NC(=O)OC(C)(C)C)c4ccccc4)CC(O)(C(OC(=O)c4ccccc4)C21)C3(C)C.O.O.O` (configuration not stated) [Docetaxel Trihydrate], the cell viability in the assay with IL-6-GFP PC-9GR was 0.528 ± 0.15; in the assay with IL-6-GFP PC-9, 0.631 ± 0.044.

In the case of `CC(C(=O)O)c1ccc2c(c1)CC(=O)c1ccccc1S2` (configuration not stated) [Zaltoprofen], the values for the cell viability in the assay on IL-6-GFP PC-9GR and with IL-6-GFP PC-9 were 0.953 ± 0.054 and 0.542 ± 0.067, respectively.

In the case of `COc1nc2ccc(Br)cc2cc1C(c1ccccc1)C(O)(CCN(C)C)c1cccc2ccccc12` (configuration not stated) [Bedaquiline], the cell viability with IL-6-GFP PC-9GR is 0.849 ± 0.0096; in the assay with IL-6-GFP PC-9, 0.85 ± 0.17.

`O=C1CCCC2C3CCC[N+]4([O-])CCCC(CN12)C34` (configuration not stated) [Oxymatrine]: the cell viability in the assay on IL-6-GFP PC-9GR was found to be 1.47 ± 0.16; with IL-6-GFP PC-9 it was 1.33 ± 0.068.

`Cl.Clc1ccc(CCCOCCCN2CCCCC2)cc1` [Pitolisant hydrochloride]: the cell viability with IL-6-GFP PC-9GR amounted to 0.916 ± 0.11; in the assay on IL-6-GFP PC-9 it was 1.13 ± 0.28.

As to `Cc1cc(Nc2ncc(Cl)c(Nc3ccccc3S(=O)(=O)C(C)C)n2)c(OC(C)C)cc1C1CCNCC1` [Ceritinib (LDK378)], the cell viability turned out to be 0.091 ± 0.015 in the assay with IL-6-GFP PC-9GR and 0.0667 ± 0.041 in the assay with IL-6-GFP PC-9.

With `CC(C)=CCOc1ccc(/C=C/C(=O)c2ccc(OCC=C(C)C)cc2OCC(=O)O)cc1` [Sofalcone], the cell viability is 0.969 ± 0.2 in the assay on IL-6-GFP PC-9GR and 1.01 ± 0.23 in the assay on IL-6-GFP PC-9.

Turning to `C#Cc1cccc(Nc2ncnc3cc(OCCOC)c(OCCOC)cc23)c1` [Erlotinib], the cell viability in the assay on IL-6-GFP PC-9GR was found to be 0.81 ± 0.028; in the assay with IL-6-GFP PC-9 it was 0.616 ± 0.035.

Regarding `C1N2CN3CN1CN(C2)C3` [Methenamine], the cell viability in the assay with IL-6-GFP PC-9GR was 1.09 ± 0.19; in the assay on IL-6-GFP PC-9 it was 0.9499 ± 0.009.

On to `CC(=O)OC[C@H]1O[C@@H]([S-])[C@H](OC(C)=O)[C@@H](OC(C)=O)[C@@H]1OC(C)=O.CCP(CC)CC.[Au+]` [Auranofin], for which the cell viability was 0.00506 ± 0.12 in the assay with IL-6-GFP PC-9GR and 0.0702 ± 0.04 in the assay on IL-6-GFP PC-9.

As for `Cc1ccc(=O)n(-c2ccccc2)c1` [Pirfenidone], the cell viability amounted to 1.24 ± 0.21 in the assay on IL-6-GFP PC-9GR and 1.07 ± 0.31 in the assay on IL-6-GFP PC-9.

Consider `CCc1cc2c(cc1N1CCC(N3CCOCC3)CC1)C(C)(C)c1[nH]c3cc(C#N)ccc3c1C2=O`, for which the cell viability with IL-6-GFP PC-9GR stood at 0.732 ± 0.081; with IL-6-GFP PC-9 it was 0.584 ± 0.18.

As for `CC1(C)CCC(CN2CCN(c3ccc(C(=O)NS(=O)(=O)c4ccc(NCC5CCOCC5)c([N+](=O)[O-])c4)c(Oc4cnc5[nH]ccc5c4)c3)CC2)=C(c2ccc(Cl)cc2)C1` [Venetoclax (ABT-199, GDC-0199)], the results for the cell viability with IL-6-GFP PC-9GR and in the assay on IL-6-GFP PC-9 were 0.907 ± 0.17 and 1.03 ± 0.15, respectively.

Take `CCC(C)n1ncn(-c2ccc(N3CCN(c4ccc(OCC5COC(Cn6cncn6)(c6ccc(Cl)cc6Cl)O5)cc4)CC3)cc2)c1=O` (configuration not stated) [Itraconazole]: the cell viability in the assay on IL-6-GFP PC-9GR was found to be 0.797 ± 0.19; with IL-6-GFP PC-9, 0.269 ± 0.17.

On to `C#Cc1cccc(Nc2ncnc3cc(OCCOC)c(OCCOC)cc23)c1.Cl` [Erlotinib HCl (OSI-744)], for which the cell viability in the assay on IL-6-GFP PC-9GR worked out at 0.817 ± 0.21; in the assay on IL-6-GFP PC-9, 0.388 ± 0.33.

Consider `Cc1cc(S(=O)(=O)[O-])c2c(C)ccc(C(C)C)cc1-2.[Na+]` [Sodium gualenate], for which the values for the cell viability in the assay with IL-6-GFP PC-9GR and in the assay with IL-6-GFP PC-9 were 1.45 ± 0.46 and 0.583 ± 0.022, respectively.

Turning to `O=C(/C=C/c1cccc(S(=O)(=O)Nc2ccccc2)c1)NO` [Belinostat (PXD101)], the cell viability in the assay with IL-6-GFP PC-9GR amounted to 0.374 ± 0.026; in the assay with IL-6-GFP PC-9 it was 0.262 ± 0.075.

Turning to `CONC(=O)Nc1ccc(-c2sc3c(c2CN(C)C)c(=O)n(-c2ccc(OC)nn2)c(=O)n3Cc2c(F)cccc2F)cc1` [Relugolix], the cell viability in the assay on IL-6-GFP PC-9GR amounted to 1.41 ± 0.42; in the assay with IL-6-GFP PC-9 it was 1.01 ± 0.17.
